GLS inhibitor: inhibitors of human glutaminase (GLS) | GLS enzymatic activity, qHTS titration | Potency, µM (top dose mostly 45.5 µM), most hits filed as inhibitors | 410,000 tested, 0.21% active | AID 624170
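Compounds were pin-transferred onto hKGA, after which L-glutamine (1 mM solution) and a detection mix of glutamate oxidase, HRP and Amplex Red were added. Initial and 30 min RT fluorescence reads were collected.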
BAZ2B inh: BAZ2B (human) inhibition; AlphaScreen BAZ2B-H3K14Ac peptide displacement; Potency, µM (doses to about 114 µM), usual class: inhibitors; 360,000 tested, 4.4% active; AID 504333; also: nearly all actives have a fitted effect of over 60% in size
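BAZ2B (50 nM) with biotin-H3(5-23)K14Ac peptide (50 nM) in PBS pH 7.4, 0.01% Tween-20, preformed 30 min, then compound 30 min at room temperature; top concentration 110uM. AlphaScreen streptavidin donor/nickel chelate acceptor beads (10 ug/mL final), 20 min dark, signal read.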
JMJD2A Tudor inh: JMJD2A Tudor domain (human) inhibition; AlphaScreen JMJD2A-Tudor / H3K4me3 peptide binding; Potency, µM (highest dose often 114 µM), actives largely listed as inhibitors; 390,000 tested, 4.4% active; also: nearly all actives have a fitted effect of over 50% in size
G9a inh: blocks human histone lysine methyltransferase G9a; Potency, µM (series often up to 102 µM), hits mostly inhibitors; Q96KQ7; 350,000 tested, 8.8% active; G9a H3K9 monomethylation, AlphaScreen, 2 h; also: nearly all actives have a fitted effect of over 75% in size
Target sequence (Q96KQ7 913-1193 limits assumed): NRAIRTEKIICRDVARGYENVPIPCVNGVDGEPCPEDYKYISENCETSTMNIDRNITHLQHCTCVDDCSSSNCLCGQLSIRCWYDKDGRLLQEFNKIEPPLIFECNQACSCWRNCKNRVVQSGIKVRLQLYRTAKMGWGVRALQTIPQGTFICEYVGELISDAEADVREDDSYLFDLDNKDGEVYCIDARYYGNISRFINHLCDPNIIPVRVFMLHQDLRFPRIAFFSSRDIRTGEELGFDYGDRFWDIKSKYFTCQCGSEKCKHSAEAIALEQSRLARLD
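Compounds were preincubated with 20 nM G9a for 15 min, after which biotinylated H3K9 peptide (500 nM) and SAM (20 uM) started a 2 h room-temperature reaction. Monomethylated product was quantified by antibody-based AlphaScreen chemiluminescence.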
HP1b chromo inh: HP1-beta chromodomain-methylated histone interaction inhibition. AlphaScreen HP1-beta / biotin-H3K9me3 peptide binding. Potency, µM (doses to about 114 µM), hits mostly inhibitors. 390,000 tested, 0.56% active. AID 540317; also: nearly all actives have a fitted effect of over 70% in size
Target sequence (P83916 whole entry, looked up): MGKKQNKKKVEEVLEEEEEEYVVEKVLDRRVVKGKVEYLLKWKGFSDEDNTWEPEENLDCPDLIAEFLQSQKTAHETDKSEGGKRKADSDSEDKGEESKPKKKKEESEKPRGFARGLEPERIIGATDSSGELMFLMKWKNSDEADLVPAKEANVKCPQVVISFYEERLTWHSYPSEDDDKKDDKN
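Compound inhibition of the preformed complex between 50 nM HP1-beta and 50 nM biotinylated H3K9me3 peptide was read by AlphaScreen. Buffer was PBS pH 7.4 with 0.01% Tween-20. Incubations ran 30 min at room temperature, with 10 ug/mL donor/acceptor beads.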
L3MBTL1 block: blocks human L3MBTL1 | Q9Y468 | AlphaScreen L3MBTL1–H3K9me1 peptide binding | Potency, µM (doses to about 57.1 µM), usual class: inhibitors | 230,000 tested, 0.66% active | AID 485360; also: nearly all actives have a fitted effect of over 60% in size
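First, the protein-peptide complex forms for 30 min at room temperature (L3MBTL1 50 nM, biotinylated H3K9me1 peptide 75 nM). Next, compounds are pin-transferred and incubated 30 min. Finally, AlphaScreen beads are added and read after 30 min.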
A number is an active result; i = inactive; ? = inconclusive; nt = no result shown; ! = a repeat was not active; [ ] = dose if it differs, or a comment. Compounds with a hit are over-represented: about 10% of the library has one in this group of screens. Calls follow the shape of the dose curve; as a rule, active = well fitted curve in the direction sought with a large enough effect; inconclusive = small, poorly fitted or top-dose-only effect, or another doubt; inactive = no such curve, though single readings can be large; an effect the other way counts as inactive or inconclusive.

SMILES	GLS inhibitor	BAZ2B inh	JMJD2A Tudor inh	G9a inh	HP1b chromo inh	L3MBTL1 block
CCCC(c1nnnn1CCOC)N1CCN(c2nc3ccccc3s2)CC1 (stereo not given)	?	i	13µM	i	i	i
COc1ccc(-c2onc(C)c2C)cc1S(=O)(=O)N1CCc2ccccc21	i	i	i	i	i	nt
COC(=O)c1cccc(-c2ccc(C(c3c(C)[nH][nH]c3=O)c3c(C)[nH][nH]c3=O)o2)c1	?	39.8µM	56.2µM	2.24µM	?	i
O=C1c2ccccc2NC(c2cn[nH]c2-c2ccc(Cl)cc2)N1O (stereo not given)	i	i	?	28µM	i	i
Fc1ccc(C(c2ccc(F)cc2)N2CCN(C/C=C/c3ccccc3)CC2)cc1	i	?	?	21µM!	i	i
O=C(N/N=C/c1ccccn1)c1cccc([N+](=O)[O-])c1	i	44.7µM	i[11.4 µM]	?	i	i
Cc1ccccc1-c1nc(C#N)c(N2CCCCC2)o1	i	22µM	?	35µM	45µM	nt
COc1ccc(OC)c2c1C(=O)C(Cl)=C(Cl)C2=O	i	44.7µM	0.891µM	nt	2.24µM	i
COc1cc(/C=N\NC(=O)c2ccc(-c3ccccc3)cc2)ccc1OCC(N)=O	i	i	89µM	i	i	nt
OCCNc1nc(Nc2ccc(O)cc2)nc2ccccc12	i	?	?	?	i	nt
COc1cccc(C(=O)NCCS(=O)(=O)NCc2cccs2)c1	i	i	i	35.5µM	i	i
CCC(=O)c1cc(-c2nc3ccccc3n2C)n(C)c1	i	i	i	i	i	i
Cc1cc(O)ccc1Nc1nc(-c2sc(N)nc2C)cs1	i	i	50.1µM	i	i	i
Cc1cc(N(CCO)CCO)ccc1C(c1ccc(N(CCO)CCO)cc1C)c1ccccc1Cl	i	44.7µM	28.2µM	7.94µM	?	i
CCOC(=O)N1CCN(C(=O)CNC(=O)c2nn(-c3ccc(OC)cc3OC)c(=O)c3ccccc23)CC1	i	i	i	45µM	i	nt
CCc1ccccc1N1CC(c2nc3ccccc3n2CCC2CCCCC2)CC1=O (stereo not given)	i	i	i	i	i	nt
Cc1onc(NC(=O)NC(=O)c2ccccc2F)c1Br	i	i	i	nt	i	nt
N#CCCn1c(=O)c(-c2ccc(Cl)cc2)nc2cnc(N3CCNCC3)nc21	nt	nt	nt	i[0.501 µM]	nt	nt
CCCCN(Cc1ccc(Cl)c(Cl)c1)c1ccc(Br)cn1	nt	nt	i	nt	i	nt
COC(=O)c1ccc(NC2CC(=O)N(c3ccccc3C)C2=O)cc1 (stereo not given)	i	i	i	?	i	nt
O=C(Sc1nnc(-c2ccccc2)o1)N1c2ccccc2Sc2ccccc21	i	?	50.1µM	8.91µM	i	i
CCSc1nnc(NC(=O)C2CCN(C(=O)c3ccco3)CC2)s1	nt	nt	i	nt	i	nt
Cc1cc(NC(=O)C2CCCN(S(=O)(=O)c3cn(C)cn3)C2)ccc1Br (stereo not given)	i	i	i	i[12.7 µM]	i	nt
C(=N\N1CCOCC1)/c1nc(-c2ccccc2)n2ccccc12	i	?	i	18µM	i	i
O=C(CCN1CCN(CCO)CC1)Nc1ccc(Br)cc1	i	i	i	i	i	i
SMILES	GLS inhibitor	BAZ2B inh	JMJD2A Tudor inh	G9a inh	HP1b chromo inh	L3MBTL1 block
CCc1nn(C)c(-c2n[nH]c(=S)n2N)c1Cl	i	?	35µM	?	i	i
Cc1cc(C)c2nc(C)cc(Nc3cccc(C(=O)O)c3)c2c1	i	i	i	i	i	nt
CCOC(=O)c1c(NC(C)=O)sc(/C(C)=N/Nc2ccc(C(=O)O)cc2)c1C	i	?	i	32µM	i	nt
Cc1ccccc1NC(=O)Cn1c(=O)oc2cc(Br)ccc21	i	i	i	i	i	nt
CCCN1C(=O)C(NC(C)=O)c2ccccc21 (stereo not given)	i	i	i	40µM	i	nt
CCC(C)OC(=O)c1[nH]c2c(c1C)C(=O)CC(c1ccc(N(C)C)cc1)C2 (stereo not given)	i	?	?	14µM	i	i
Cc1cccc(N2CC(C(=O)Nc3ccc(S(=O)(=O)N4CCCCC4)cc3)CC2=O)c1C (stereo not given)	i	i	i	i	i	nt
Cc1ccc(C2=NN(C(=O)CSc3nc4ncc(Cl)cc4[nH]3)C(c3ccco3)C2)cc1 (stereo not given)	i	nt	i	22µM	i	?
O=C(NCCN1CCOCC1)C1(C(F)(F)F)CC(CCCO)CCCO1 (stereo not given)	nt	nt	i	nt	i	nt
CC(=O)c1c(C)c(C)c2n1CCn1c(C)ccc1-2	i	?	?	6.31µM	i	nt
O=C(CCCc1ccccc1)Nc1ccnn1C1CCN(Cc2ccccn2)CC1	i	?	i	79µM	i	nt
C/C(=N\NS(=O)(=O)c1ccc([N+](=O)[O-])cc1)c1cccs1	i	?	?	44.7µM	i	nt
O=C(COc1ccc2ccccc2c1)Nc1cccc(C(=O)Nc2ccccc2C(=O)O)c1	i	i	?	i	i	i
Cc1ccc(-c2csc(=Nc3cccnc3)n2CCCn2ccnc2)cc1C	i	13µM	?	?	?	?
C#C[C@]1(OC(C)=O)CCC2C3CCC4=CC(=O)CCC4C3CC[C@]21C (stereo not given in full)	nt	nt	nt	i[2.33 µM]	nt	nt
Cc1ccc2c(c1)C(c1ccc(F)cc1)N(C(=O)c1ccc(S(=O)(=O)N3CCCCC3)cc1)CC(=O)N2 (stereo not given)	i	i	i	i	i	nt
O=C(NNc1ccccc1)c1sc2ccccc2c1Cl	nt	nt	i	nt	i	nt
COc1ccc(C2(c3ccc(OC)cc3)NC(=O)N(CC(=O)Nc3ccccc3C)C2=O)cc1	i	i	i	nt	i	nt
O=C(CCSc1ccccc1)Nc1nccs1	i	i	i	i	i	nt
CCOC(=O)C1=C(CS(=O)(=O)c2ccc(F)c(C)c2)NC(=O)NC1c1ccccc1OC (stereo not given)	i	i	i	i	i	nt
O=c1cc(-c2ccc(O)c(O)c2)oc2cc(O)c(C3OC(CO)C(O)C(O)C3O)c(O)c12 (stereo not given)	i	?	25µM	i[12.7 µM]	i	16µM
CC(=O)c1ccc(NC(=O)C(Cc2ccccc2)NS(=O)(=O)c2ccc3c(c2)CCC(=O)N3)cc1 (stereo not given)	i	i	i	i	i	nt
CN1CCN(c2oc(-c3ccccc3)nc2S(=O)(=O)c2ccc(Br)cc2)CC1	i	35µM	56µM	nt	?	nt
